Gal4-VP16 FLuc = VP16 counterscreen qHTS for inhibitors of ROR gamma transcriptional activity | Potency, µM (series often up to 53.6 µM), for the others: at the highest dose activity, negative = inhibition, most hits filed as inhibitors | actives 3.5% (n = 310,000) | Drosophila S2 Gal4-VP16 UAS-luciferase, luminescence, 20 h | AID 2546, 2010;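 also: Gal4-VP16 expression switched on by copper sulfate through the metallothionein promoter; potency is read from the fitted curve at half-maximal effect; % is scaled to controls: 0 for no effect and ±100 for the full control effect; nearly all actives have a fitted effect of over 50% in size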
RORgamma inh = qHTS for inhibitors of ROR gamma transcriptional activity; Nuclear receptor ROR-gamma (Mus musculus), P51450; Drosophila S2 Gal4-RORgamma UAS-luciferase reporter, 20 h; actives 5.4% (n = 310,000); Potency, µM (top dose mostly 53.6 µM), for the others: at the top dose activity change, negative = inhibition, actives largely listed as inhibitors; also: potency is read from the fitted curve at half-maximal effect; % is scaled to controls: 0 for no effect and ±100 for the full control effect; nearly all actives have a fitted effect of over 60% in size
Target sequence (P51450 whole entry, looked up, the tested form may be a part): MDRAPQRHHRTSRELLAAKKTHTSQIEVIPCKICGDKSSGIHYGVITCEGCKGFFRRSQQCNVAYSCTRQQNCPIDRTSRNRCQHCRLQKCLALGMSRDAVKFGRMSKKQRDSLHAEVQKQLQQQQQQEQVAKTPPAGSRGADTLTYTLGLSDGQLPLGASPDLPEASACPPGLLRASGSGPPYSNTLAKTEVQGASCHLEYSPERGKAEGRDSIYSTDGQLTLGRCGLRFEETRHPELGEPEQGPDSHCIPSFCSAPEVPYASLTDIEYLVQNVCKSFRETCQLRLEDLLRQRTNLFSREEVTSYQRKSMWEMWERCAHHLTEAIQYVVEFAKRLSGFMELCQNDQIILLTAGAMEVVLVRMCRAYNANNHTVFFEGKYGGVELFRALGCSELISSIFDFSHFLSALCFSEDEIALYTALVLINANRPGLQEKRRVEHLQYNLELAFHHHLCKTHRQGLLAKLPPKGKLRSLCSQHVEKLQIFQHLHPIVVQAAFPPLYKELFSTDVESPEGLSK
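Luminescence from a UAS-regulated Photinus luciferase reporter in stably transfected Drosophila Schneider cells is measured; decreased signal marks ROR gamma inhibition. Fusion expression is induced by 700 uM copper sulfate for 20 hr.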
MCF10A rerep = A quantitative high throughput screen for small molecules that induce DNA re-replication in MCF 10a normal breast cells. MCF 10A DNA re-replication, Hoechst nuclear intensity, 48 h. AID 624296, 2012. Potency, µM (highest dose often 46.1 µM), for the others: top-dose activity, positive = re-replication, hits mostly activators. actives 2.9% (n = 350,000); also: potency is read from the fitted curve at half-maximal effect; % of control where 0% means no effect; nearly all actives have a fitted effect of over 50% in size
SW480 rerep = A quantitative high throughput screen for small molecules that induce DNA re-replication in SW480 colon adenocarcinoma cells; actives 1.8% (n = 340,000); AID 624297, 2012; Potency, µM (series often up to 46.1 µM), without a hit: at the highest dose re-replication activation, usual class: activators; SW480 DNA re-replication, Hoechst DNA content imaging, 48 h; also: potency is read from the fitted curve at half-maximal effect; % of control where 0% means no effect; nearly all actives have a fitted effect of over 55% in size
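Image-based DNA-content assay: after two days of treatment, nuclei were labelled with the DNA dye Hoechst and imaged, and hits were compounds raising the count of nuclei showing high fluorescence intensity.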
IL-1B inflam inh = qHTS for Inhibitors of Inflammasome Signaling: IL-1-beta AlphaLISA Primary Screen; THP-1 LPS/ATP IL-1B secretion, AlphaLISA, 16 h; stronger effect = lower value; AID 743279, 2014; actives 4.7% (n = 360,000); activity change, % at 57.5 µM; in the data active = activity change below about -50%; inconclusive = mostly about -30% to -49%; also: % is scaled to controls: 0 for no effect and ±100 for the full control effect
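THP-1 cells pretreated 1 hr with compounds (up to 57.5 uM final), then stimulated with LPS (250 ng/mL final) plus ATP (1.25 mM final); secreted IL-1B measured by AlphaLISA after 16 hr, decreased signal indicating inhibition.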
Starred values were filed as active, the others as inactive; ? = inconclusive; . = no result given; [ ] = dose if it differs, or a comment. Hits are enriched below; roughly 11% of the tested compounds scored in any of these assays. Unless noted, calls follow the shape of the dose curve; as a rule, active = well fitted curve in the direction sought with a large enough effect; inconclusive = small, poorly fitted or top-dose-only effect, or another doubt; inactive = no such curve, though single readings can be large; an effect the other way counts as inactive or inconclusive.

SMILES	Gal4-VP16 FLuc	RORgamma inh	MCF10A rerep	SW480 rerep	IL-1B inflam inh
N=C(N)SCc1nc2ccccn2c1Br	3%	-5%	29%	7%	-98*
O=C(Nc1ccccc1F)c1coc(=O)c(Br)c1	?	13%	?	?	0
COCc1ccc(C(=O)N2CCCC(CCC(=O)NCc3ccccc3F)C2)o1 (stereo not given)	6%	2%	13µM*	12µM*	42
COc1ccc(NC(=S)Nc2ccccc2SC)c(OC)c1	?	11µM*	1%	1%	24
O=C(N/N=C/c1ccc(Cl)cc1Cl)c1cccc(F)c1	?	11µM*	1%	13%	?
CCOCCOC(=O)C1=C(C)N(C)C(=O)NC1c1ccccc1Cl (stereo not given)	2%	-15%	3%	1%	0
Cc1cc(C)c2c(c1)/C(=C/C(=O)c1ccc(Br)s1)C(=O)N2	8%	18%	?	20%	-106*
COc1ccc(-c2oc(=O)c3cc(OC)c(OC)cc3c2C#CC2(O)CCCCC2)cc1	.	.	2.1µM*	-11%[9.22 µM]	-1
CCC(C(=O)O)C1OC(C(C)C(O)C(C)C(=O)C(CC)C2OC3(C=CC(O)C4(CCC(C)(C5CCC(O)(CC)C(C)O5)O4)O3)C(C)CC2C)C(C)CC1C (stereo not given)	0.45µM*	0.89µM*	?	?	.
C[C@H](CO)N1C[C@H](C)[C@@H](CN(C)S(=O)(=O)c2cn(C)cn2)Oc2c(NS(=O)(=O)c3ccc(F)cc3)cccc2C1=O	.	.	-1%	-6%	25
COCCNC(=O)c1ccc(-n2c(SCc3ccncc3)nc3ccccc3c2=O)cc1	-26%	13%	6%	-5%	-73*
COc1ccc(NC(=S)NCCc2ccccc2)c(OC)c1	18µM*	11µM*	3%	1%	-2
O=C(COC(=O)Cc1ccc(F)cc1)NCCc1ccccc1	.	.	-4%	-2%	-6
CCN(CC(=O)Nc1ccc(OC)cc1)C(=O)c1cccc(S(=O)(=O)N2CCN(c3ccccc3)CC2)c1	.	.	.	.	-30
COC(=O)C1=C(C)Nc2c(c(=O)n(C)c(=O)n2C)C1c1ccncc1 (stereo not given)	-2%	2%	0%	-9%	0
O=C(NCCCN1CCN(c2cccc(Cl)c2)CC1)C1CCC(=O)N1Cc1ccccc1Cl (stereo not given)	-7%	26%	?	?	-55*
CCOC(=O)N1CCN(S(=O)(=O)c2ccc(OCC(=O)OC)cc2)CC1	0%	-1%	18%	20%	-64*
N#C/C(=C(/O)c1cccc(F)c1)c1nc2ccccc2s1	13%	?	11%	-5%	-59*
O=C(O)c1ccccc1/C=N/n1c(C2CCCCC2)n[nH]c1=S	-5%	-17%	-11%	-11%	6
COc1cccc(C(=O)CC(=O)C(=O)Nc2cc(OC)ccc2OC)c1	?	11µM*	-2%	-2%	22
C/C(=N\NC(=O)c1ccccc1)c1ccccc1F	-19%	-32%	4%	1%	-7
O=C(O)C1OC(O)C(O)C(O)C1O (stereo not given)	-6%	-3%	.	.	.
CCOc1ccccc1OCC(=O)Nc1nc2ccccc2[nH]1	?	5.6µM*	-3%	-4%	-4
COc1cc(/C=N/n2c(C3CCCCC3)n[nH]c2=S)cc(Br)c1O	-22%	-42%	1%	-15%	34
COc1ccc(S(=O)(=O)NC(CC(=O)O)c2ccco2)cc1 (stereo not given)	-4%	-1%	2%	-3%	14
O=C(NCc1ccccc1)c1ccc(-c2ccccc2F)o1	15%	41%	?	21%	-21
O=C(NO)c1ccccc1	2%	-11%	.	.	.
CN(C)CCSc1nc(O)c(-c2ccccc2)c(=O)n1-c1ccccc1	-2%	-1%	-2%	-10%	13

Bioassay records as filed in PubChem.
